Measured values reported in PubChem BioAssay (Tox21).
Results filed as inconclusive are left out. Where a call stands in place of a potency, no number is given. Activity calls are given as the source filed them. Calls come from the whole dose curve; as a rule, active = well fitted cell-killing curve with a large enough effect in the repeat runs; inconclusive = weak or mixed curves, or effect the other way; inactive = no such curve, though single readings can be large or run the other way.

Experiment: qHTS assay to identify small molecule agonists of the RXR signaling pathway - cell viability counter screen (AID 1159529); note: nearly all actives have a fitted effect of over 50% in size
Details: RXR-alpha-bla HEK293T viability, CellTiter-Glo, 16 h; series mostly up to 76.8 µM
Description: National Center for Advancing Translational Sciences [NCATS]
NIH Chemical Genomics Center [NCGC]
U.S. Environmental Protection Agency [EPA]
National Institutes of Environmental Health Sciences [NIEHS]
National Toxicology Program [NTP]
U.S. Food and Drug Administration [FDA]
The Retinoid X receptor (RXR), a nuclear hormone receptor expressed in liver, spleen, placenta, epidermis, central nervous system. These receptors are able to form homo and heterodimers with other nuclear receptors and due to this heterodimerizing ability, RXR functions as master regulators producing diverse physiological effects. Three subtypes of RXR exist; alpha, beta and gamma. Retinoid X receptor alpha (RXR-alpha) has potential roles in metabolic signaling pathways, skin alopecia, dermal cysts, cardiac development, insulin sensitization etc. Therefore screening environmental chemicals on RXR-alpha signaling can be used for the studies focused on such therapeutic applications. For quantification of RXR-alpha ligands signaling, GeneBLAzer RXR alpha-UAS-bla HEK 293T (Life Technologies, Carlsbad, CA) cells containing a beta-lactamase reporter-gene under control of Retinoid X receptor-alpha response element were used to screen Tox21 10K library. The cytotoxicity of the Tox21 compound library against the RXR-alpha HEK 293T cell line was tested in parallel by measuring cell viability using CellTiter-Glo assay (Promega Corporation, Madison, WI) in the same wells.
Tox21 Assay Protocol Summary:
RXR-alpha HEK 293T cells were dispensed at 2,000 cells/6 uL of assay medium containing 2% charcoal-stripped FBS using a Multidrop Combi (ThermoFisher Scientific, Waltham, MA) dispenser. The assay was performed in black wall/clear-bottom 1536-well plates (Greiner Bio-One North America Inc. Monroe, NC). Tetraoctyl ammonium bromide was used as a positive control in the cytotoxicity screen. After the assay plates were incubated at 37 C and 5% CO2 for 5 hr, 23 nL of compounds dissolved in DMSO, positive control or DMSO only were transferred to the assay plate by a Pintool station (Kalypsys, San Diego, CA). The assay plates were incubated at 37 C and 5% CO2 for 16 hr. One uL of LiveBLAzer B/G FRET substrate (Life Technologies) was added using a Flying Reagent Dispenser (FRD) (Aurora Discovery, San Diego, CA) and the plates were incubated at room temperature for 2 hr. Fluorescence intensity (405 nm excitation, 460/530 nm emission) was measured using an Envision plate reader (PerkinElmer, Shelton, CT). For cytotoxicity, 4 uL/well of CellTiter-Glo reagent was added into the assay plates using an FRD. After 30 min incubation at room temperature, the luminescence intensity was measured using a ViewLux plate reader (PerkinElmer).
Potency is the fitted concentration of half-maximal effect.

Row | Structure (SMILES) | Potency
1 | CC(C)(C)c1ccc(OC(=O)c2ccccc2O)cc1 | 49 µM (active)
2 | CC(C)O | inactive
3 | C1CCOC1 | inactive
4 | O=C(O)[C@@H]1CSCN1 | inactive
5 | O=C1C=CC(=O)O1 | inactive
6 | NS(=O)(=O)c1cc(-c2nn[nH]n2)c(NCc2cccs2)cc1Cl | inactive
7 | CCC(=O)O[C@]1(C(=O)SCF)[C@H](C)C[C@H]2[C@@H]3C[C@H](F)C4=CC(=O)C=C[C@]4(C)[C@@]3(F)[C@@H](O)C[C@@]21C | inactive
8 | CCCCC(=O)O[C@]1(C(=O)CO)[C@H](C)C[C@H]2[C@@H]3CCC4=CC(=O)C=C[C@]4(C)[C@@]3(F)[C@@H](O)C[C@@]21C | inactive
9 | O=C1N(c2ccccc2)c2ccccc2C1(Cc1ccncc1)Cc1ccncc1 | inactive
10 | O=C1CCCCCCCCCCC(=O)OCCO1 | inactive
11 | NC/C=C/C(=O)O | inactive
12 | Cn1cnc2c(F)c(Nc3ccc(Br)cc3Cl)c(C(=O)NOCCO)cc21 | inactive
13 | FC(F)(F)c1ccccc1 | inactive
14 | O=C(Cl)c1cccc([N+](=O)[O-])c1 | inactive
15 | CCCC(CCC)(C(=O)OCC)C(=O)OCC | inactive
16 | COc1cc(C)ccc1C(C)C | inactive
17 | CCN(O)CC | inactive
18 | Cc1cccc(C)c1NC(=O)CN1CCCCCC1 | inactive
19 | CCCCC1CCC(=O)O1 (stereo not given) | inactive
20 | C=CCCCCCCCCO | inactive

Row | Structure (SMILES) | Potency
21 | CC(C)C[C@H](NC(=O)OCC1c2ccccc2-c2ccccc21)C(=O)O | inactive
22 | CC1=C(O)C(=O)OC1C (stereo not given) | inactive
23 | CCCCNc1cc(C(=O)O)cc(S(N)(=O)=O)c1Oc1ccccc1 | inactive
24 | CCCCCCCOC(=O)CCC | inactive
25 | CCOC(=O)c1cc(=O)c2c(OCC(COc3cccc4oc(C(=O)OCC)cc(=O)c34)OC(=O)[C@@H](N)CCCCN)cccc2o1 | inactive
26 | CC(=O)N(CC(O)CN(C(C)=O)c1c(I)c(C(=O)NCC(O)CO)c(I)c(C(=O)NCC(O)CO)c1I)c1c(I)c(C(=O)NCC(O)CO)c(I)c(C(=O)NCC(O)CO)c1I (stereo not given) | inactive
27 | ClC(Cl)Cl | inactive
28 | O=C(O)c1cccc(Cl)c1Cl | inactive
29 | CCOc1ccccc1N | inactive
30 | CC(=O)Nc1ccc(C)c(Cl)c1 | inactive
31 | CCC(=O)Nc1ccc(O)cc1 | inactive
32 | C=CC(C)(O)CC/C=C(\C)CCC=C(C)C (stereo not given) | inactive
33 | CN(C)CC[C@@H](c1ccc(Cl)cc1)c1ccccn1 | inactive
34 | COc1cc(N)c(Cl)cc1C(=O)NC1CCN(Cc2ccccc2)CC1 | inactive
35 | CCCCc1ccc2nc(NC(=O)OC)[nH]c2c1 | inactive
36 | CC(C)C(=O)OCC(C)(C)C(O)C(C)C (stereo not given) | inactive
37 | Cc1c(N)cccc1N | inactive
38 | C=CCc1cc(OC)c(O)c(C(=O)NCCO)c1 | inactive
39 | CCN[C@H]1CN(CCCOC)S(=O)(=O)c2sc(S(N)(=O)=O)cc21 | inactive
40 | C=O | inactive
